An excerpt weighted towards active compounds, which were near 2.3% of everything screened.
HIF-2a inh – blocks HIF-2a reporter activity; 786-0 RCC cells HIF-2a reporter, luciferase luminescence, overnight; inhibition, % at 18.8 µM; 360,000 tested, 0.72% active;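 active = inhibition of the luminescence signal of 40% or more relative to plate controls, in a single-dose primary screen at 18.75 µM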
CF NFkB block – blocks PAF-induced NF-kB reporter in cystic fibrosis cells; 360,000 tested, 0.86% active; AID 588850; inhibition, % at 5 µM; KKLEB NF-kB-GFP reporter, GFP fluorescence overnight;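 active = at least 50% inhibition at 5 µM, scaled per plate between neutral and stimulator controls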;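 also: PAF is a Pseudomonas aeruginosa culture filtrate used as stimulus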
hiPSC survival – increases survival of single human iPS cells; hiPSC single-cell survival, ATPlite luminescence; 100% = ROCK inhibitor wells, 0% = DMSO; 360,000 tested, 0.044% active; survival enhancement, % at 20 µM; AID 602274; in the data active = survival enhancement above about 18%;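 also: cells exposed to compounds for 16 hours before the ATP read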
LGR2 inh – Drosophila LGR2 receptor signaling inhibition; HEK293 LGR2, CRE-luciferase, bursicon-stimulated, 4 h; inhibition, % at 9.99 µM; 380,000 tested, 0.35% active; AID 720647;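 active = drop in luminescence signal, shown as inhibition above about 50% in the replicate tests, limit read from the data, passing the limit was not always enough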;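 also: agonist challenge used bursicon conditioned medium at about half maximal strength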
TWEAK-Fn14 inh – blocks TWEAK-Fn14 interaction in a reporter cell assay; TWEAK-stimulated Fn14 reporter cells, luciferase luminescence, 8 h; inhibition, % at 10 µM; 360,000 tested, 2% active; in the data active = inhibition above about 50%
KKLEB cytotox – counter-screen for CF NF-kB inhibitors: cytotoxicity | 360,000 tested, 0.36% active | activity change (cytotoxicity), % at 5 µM | KKLEB CF airway cells viability, ATPlite luminescence, overnight; stronger effect = lower value; cells stimulated with P. aeruginosa culture filtrate | AID 602141;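 active = corrected activity change at or below -50% at 5 µM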
Numbers stand for hits; . = inactive; / = no result given.

SMILES	HIF-2a inh	CF NFkB block	hiPSC survival	LGR2 inh	TWEAK-Fn14 inh	KKLEB cytotox
c1ccc2c(c1)CCN(c1ncnc3c1[nH]c1ccccc13)C2	.	.	.	/	85	.
O=C(Nc1ccc(NC(=S)NC(=O)c2ccco2)cc1)c1ccccc1	.	.	.	.	.	.
O=C(O)[C@@H](O)[C@H](O)C(=O)O	.	.	.	.	.	-61
Cn1c(C(C#N)C(=O)c2sc3ccccc3c2Cl)nc2ccccc21 (configuration not stated)	.	.	.	/	.	.
O=C(COC(=O)C1CC(=O)N(c2ccc3c(c2)OCCO3)C1)NC1CCCc2ccccc21 (configuration not stated)	.	.	.	/	56	.
O=C(O)C1CC(=O)N(c2ccc3c(c2)OCCO3)C1 (configuration not stated)	.	.	.	/	63	.
CCS(=O)(=O)Nc1ccc(-c2nc3cccnc3s2)cc1	.	.	.	.	69.4	.
CCOC(=O)c1sc2ccccc2c1OC(=O)c1ccccc1	.	.	.	/	.	.
CCc1cc(C(=O)O)c(NC(=O)C(c2ccccc2)c2ccccc2)s1	.	.	.	/	.	-66.1
COc1cc(C2C(C#N)=C(N)N(c3cccnc3)C3=C2C(=O)CCC3)ccc1O (configuration not stated)	.	.	.	.	.	.
O=[N+]([O-])c1ccc(Sc2ncccn2)c([N+](=O)[O-])c1	.	.	.	/	54	.
C[C@@H](NC(=O)C[C@@H]1CC[C@@H]2[C@H](COC[C@H](O)CN2C)O1)c1ccccc1	/	/	/	.	/	/
CCOc1ccc(NC(=O)CCN2C(=S)NC(C)(C)CC2C)cc1 (configuration not stated)	.	.	.	.	94	.
O=c1nc(N/N=C/C=C/c2ccccc2)cn[nH]1	.	.	.	67	70	.
O=C1c2sc3nc4ccccc4n3c2C(=O)N1c1ccccc1Cl	.	.	.	/	.	.
O=C(C[C@@H]1CC[C@H](NC(=O)c2ccncc2)[C@@H](CO)O1)NCC1CC1	/	/	/	.	/	/
Oc1ccc(Nc2nc(-c3ccc4ccccc4c3)cs2)cc1	.	.	.	/	76	.
CN(C)c1ccc(/C=C/c2ccc3ccccc3[n+]2C)cc1	.	.	.	.	64	.
CC(Oc1ccc(Cl)cc1Cl)c1nc(-c2ccc(NC(=O)c3ccccn3)cc2)no1 (configuration not stated)	.	.	.	.	53	.
O=C(C[C@@H]1C=C[C@@H](NC(=O)Nc2cc(F)ccc2F)[C@H](CO)O1)Nc1ccc(-c2ccccc2)cc1	/	/	/	.	/	/
CC[C@H](C)[C@@H]1NC(=O)[C@@H](CC(C)C)NC(=O)[C@H](C(C)C)NC(=O)[C@H]2CSSC[C@H](NC1=O)C(=O)N2	96	82	.	72	107	-106
CCCCNC(=O)c1ccc(Cn2c(=S)[nH]c3c([nH]c4ccc(OC)cc43)c2=O)cc1	.	60	.	.	.	-63
COc1ccc(-c2n[nH]c(C)c2-c2ccc(Cl)cc2)c(O)c1OC	.	.	.	/	55	.
CN(CCCS(=O)(=O)[O-])c1ccc(/C=C/c2ccc3ccccc3[n+]2C)cc1	.	.	.	.	.	.
Cc1cc(C=C2C(=O)c3ccccc3C2=O)c(C)n1-c1cccc(C(=O)O)c1	.	.	.	.	.	.
SMILES	HIF-2a inh	CF NFkB block	hiPSC survival	LGR2 inh	TWEAK-Fn14 inh	KKLEB cytotox
C=C1C(=O)[C@]23C[C@H]1CCC2[C@@]1(C)C(C[C@@H]3O)[C@](C)(C(=O)O)C[C@H](O)[C@@H]1O (some centres not stated)	.	.	.	.	.	.
O=C(c1ccccc1F)N1CC2(C1)[C@H](c1ccccc1)[C@H](CO)N2CC1CCCC1	/	/	/	.	/	/
C/C=C(/C)C(=O)O[C@@H]1c2c(ccc3ccc(=O)oc23)O[C@@H]1C(C)(C)OC(=O)/C(C)=C\C	.	.	.	58	.	.
C[C@H]1CN([C@@H](C)CO)C(=O)c2cc(NC(=O)C3CC3)ccc2O[C@H]1CN(C)Cc1ccc(-c2ccccc2)cc1	/	/	/	.	/	/
Cc1ccc(S(=O)(=O)NCc2ccc(C(=O)N3CCN(c4ccc([N+](=O)[O-])cc4)CC3)cc2)cc1	.	.	.	.	50.3	.
CCc1nc2ccccc2c(C(=O)OCC(=O)Nc2ccc(S(=O)(=O)N3CCOCC3)cc2)c1C	.	.	.	/	.	.
O=C(O)CSc1cc(NS(=O)(=O)c2ccc(Br)cc2)c2ccccc2c1O	.	91	.	.	98	.
Cc1ccccc1Cn1cnc2c(cnn2C(C)(C)C)c1=O	.	.	.	.	.	.
O=C(c1cccc(F)c1)N1CC[C@H]2[C@H](CO)Nc3ccc(C#Cc4cccc(F)c4)cc3[C@H]21	/	/	/	.	/	/
N#Cc1nc(-c2ccco2)oc1NCCc1ccccc1	.	.	.	/	61	.
Cc1ccc(Nc2nc(Cl)nc(NC(C)(C)C)n2)cc1	.	.	.	.	.	.
CC[C@@H](C)[C@H](C(CC(=O)N1CCCC1[C@@H](OC)[C@H](C)C(=O)N[C@H](Cc1ccccc1)c1nccs1)OC)N(C)C(=O)[C@H](NC(=O)[C@@H](C(C)C)N(C)C)C(C)C (some centres not stated)	.	62.5	.	.	.	.
COc1ccccc1NC(=O)Nc1ccc2c(c1)OCCO2	.	.	.	/	.	.
CN(C)CCCNC(=O)C[C@@H]1C=C[C@@H](NC(=O)c2ccccc2F)[C@H](CO)O1	/	/	/	.	/	/
N#CC(C#N)=NNc1ccc(S(=O)(=O)N2CCCCC2)cc1	.	71	.	/	.	.
CCN(Cc1ccccc1)S(=O)(=O)c1ccccc1Br	.	.	.	.	.	.
CCOC(=O)c1cccc2c1-c1ccccc1/C2=N/O	.	86	.	/	86	.
Cn1ncc2c(Nc3cccc(Cl)c3)nc(Nc3cccc(Cl)c3)nc21	.	.	.	.	59.5	.
CNS(=O)(=O)c1cccc(C(=O)OCC(=O)c2cc(C)n(CC3CCCO3)c2C)c1 (configuration not stated)	.	.	.	.	.	.
O=C1Nc2ccccc2N(O)N1c1cc(-c2ccccc2Cl)no1	.	.	.	/	55.1	.
CN1CCc2c(sc(NC(=O)c3ccco3)c2C(N)=O)C1	.	.	.	.	.	.
COc1cccc(Nc2nc(N)c([N+](=O)[O-])c(NCc3ccccc3)n2)c1	.	.	.	.	51	.
O=C(Nc1ccc(Br)cc1F)c1ccc2c(c1)OCCO2	.	.	.	.	50.7	.
C[C@H](NC(=O)[C@@H]1[C@@H](CO)[C@@H]2Cn3c(cccc3=O)[C@@H]2N1C(=O)C1CC1)c1ccccc1	/	/	/	.	/	/
CSc1ncc(Cl)c(C(=O)Nc2cccc3ccccc23)n1	.	.	.	.	.	.

Source: PubChem BioAssay (several laboratories)
